Ba/F3 V617F tox: lowers viability of Ba/F3 cells expressing EpoR and JAK2V617F; 1.1% of 220,000 active; AID 1446; inhibition, % at 5.6 µM; ATP luminescence;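 active means inhibition above the campaign mean plus 3 SD over all tested compounds, cut at about 24% in these data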;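 further: cytokine-independent growth of Ba/F3 cells driven by EpoR plus mutant JAK2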
IEC-6 cytotox: kills IEC-6 intestinal cells in KLF5 counter-screen; AID 1825; IEC-6 cytotoxicity, luminescence viability; inhibition, % at 5 µM; 0.78% of 290,000 active
BaF3 parental: reduces parental Ba/F3 cell viability, JAK2V617F counter-screen; CellTiter-Glo ATP luminescence; inhibition, % at 5.6 µM; 1.1% of 220,000 active; AID 1486;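 active means inhibition above a per-campaign cutoff, the mean inhibition of all tested compounds plus 3 SD, cut at about 27% in these data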
KLF5 inh: kruppel-like factor 5 inhibition; 0.23% of 290,000 active; inhibition, % at 5 µM; DLD-1 KLF5 promoter-luciferase reporter, luminescence;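 active means inhibition above a per-plate limit of that plate's mean compound inhibition plus 3 SD, cut at about 60% in these data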;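 further: higher means less KLF5 promoter-driven luciferase light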
aSyn UTR inh: MLPCN primary screen, SNCA 5' untranslated region. alpha-synuclein 5'UTR reporter, inhibitor activity. inhibition, % (tested at 7.5 µM). 0.82% of 300,000 active; in the data active means inhibition above about 60%;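 further: H4 neuroglioblastoma cells stably carrying SNCA 5'UTR luciferase fusion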
APP 5UTR inh: APP translation inhibition; SH-SY5Y APP 5'UTR-luciferase reporter, luminescence; inhibition, % at 2 µM; 0.82% of 190,000 active; AID 1285;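 active means inhibition above a set limit, derived from the sample mean plus 3 SD, cut at about 45% in these data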
IEC-6 cytotox cf: confirmation of cytotoxic compounds in rat IEC-6 intestinal epithelial cells. shares compounds with IEC-6 cytotox. IEC-6 rat intestinal epithelial viability, luminescence. inhibition, % at 5 µM. 63% of 1,900 active
Numbers stand for hits; - = inactive; ? = inconclusive; . = no result shown. Hits are enriched below; roughly 2.2% of the tested compounds scored in any of these assays. Unless noted, no stated cut-off is given here; in the data, active means inhibition above about 22%; inactive means the rest.

SMILES	Ba/F3 V617F tox	IEC-6 cytotox	BaF3 parental	KLF5 inh	aSyn UTR inh	APP 5UTR inh	IEC-6 cytotox cf
O=C(Nc1nc(-c2ccccn2)cs1)c1ccc(Cl)s1	-	45	-	-	68	77	75
CCN(CC)S(=O)(=O)c1ccc(C)c(C)c1	-	-	-	-	-	-	.
CN(C(=O)COC(=O)/C=C/c1cccs1)c1c(N)n(Cc2ccccc2)c(=O)[nH]c1=O	.	.	.	.	-	.	.
COc1ccc(C2=NN(C(=O)c3cccs3)C(O)(C(F)(F)F)C2)cc1 (centres undefined)	-	54	-	-	-	-	41
CCOc1ccccc1-n1c(COc2ccc(C)cc2)nnc1SCC(N)=O	-	-	-	-	-	-	.
O=S(=O)(Nc1cccc2cccnc12)c1ccccc1	.	102	.	-	-	.	98
C/C(=N/Nc1ccc([N+](=O)[O-])cc1)c1c[nH]c2ccccc12	.	24.3	.	-	-	.	22.4
Cc1ccc(-c2nc(Nc3ccc(O)cc3)c3ccccc3n2)cc1	.	-	.	-	-	.	.
O=C(O)c1ccc(N/N=C/C=C/c2ccccc2[N+](=O)[O-])cc1	-	23.7	-	-	-	-	38.6
Clc1cccc2c1Sc1ccccc1CC2N1CCNCC1 (centres undefined)	-	23	-	-	-	-	-
Cn1c(-c2ccccc2)c(C(=O)CCl)c2ccccc21	-	-	-	-	-	-	.
Cc1ccc(-n2ncc(C(=O)Nc3cc(Cl)cc(Cl)c3)c2C2CCNCC2)cc1C	95	98	86	-	93	79	97
CCc1ccc2oc(C(=O)N3CCN(c4ccccc4OC)CC3)cc(=O)c2c1	.	30.9	.	-	-	.	54.5
CCN(CC)c1c([N+](=O)[O-])c(=O)n(C)c2ccccc12	-	-	-	-	-	-	.
COc1ccccc1-c1c(C#N)c(N)nc2c1CCc1ccccc1-2	-	23.5	-	-	-	-	-
CN1/C(=C\C(=O)CSc2ncn[nH]2)C(C)(C)c2ccccc21	-	-	-	-	-	-	.
CC(Oc1ccc(Br)cc1)C(=O)Nc1nc(-c2ccccn2)cs1 (centres undefined)	.	49.7	.	-	-	.	24.3
CCC1=Nc2cc(C(=O)NCC3CCCO3)ccc2Sc2ccc(Cl)cc21 (centres undefined)	-	35	-	-	-	.	38
Cc1c(N/N=C(\C#N)C(=O)c2ccccc2)c(=O)n(-c2ccccc2)n1C	-	39	-	-	-	77	44
Cn1c(/C=N/Nc2nc3ccccc3[nH]2)nc2ccccc21	-	-	-	-	-	-	.
O=C(NCc1ccncc1)c1cc(F)c(F)cc1Cl	-	-	-	-	-	-	.
CCN1CCN(c2cc(C)c3cc(NC(=O)c4cc(OC)cc(OC)c4)ccc3n2)CC1	-	-	-	-	-	.	.
O=C(Nc1cccs1)Nc1c(F)cc(F)cc1Br	-	-	-	-	-	-	.
O=C(COC(=O)c1ccc2ncsc2c1)Nc1ncc(Cl)cc1Cl	-	-	-	-	-	-	.
O=[N+]([O-])c1ccccc1S(=O)(=O)N1CCCc2ccccc21	.	-	.	-	-	.	.
SMILES	Ba/F3 V617F tox	IEC-6 cytotox	BaF3 parental	KLF5 inh	aSyn UTR inh	APP 5UTR inh	IEC-6 cytotox cf
NS(=O)(=O)c1ccc2nc(-c3ccccc3)c(-c3ccccc3)nc2c1	.	-	.	-	-	.	.
CC(=O)N1CCCc2cc(S(=O)(=O)N3CCCC(C(=O)Nc4cccc(C)c4)C3)ccc21 (centres undefined)	.	-	.	-	-	.	.
CCOC(=O)Nc1nc(-c2ccccc2)c(C(=O)c2ccc(Cl)cc2)s1	72.7	86.2	77.4	-	113.7	94.1	57.3
Cc1cccc(NC(=O)[C@@H]2CCCN2C(=O)OC(C)(C)C)c1	.	-	.	-	-	.	.
Clc1ccc2[nH]c(-c3ccccc3)cc2c1	-	-	-	-	.	-	.
Cc1ccccc1Cn1c(C(=O)OC(C)C)cc2c1ccn2C	-	-	-	-	-	-	.
N#CC(C#N)=C(N)CSc1cccc[n+]1[O-]	-	23.8	-	-	-	-	-
COc1ccc(CCNC(=O)c2ccc(=O)[nH]c2)cc1OC	.	-	.	-	-	.	.
COc1cccc(N=Nc2ccc(O)c3ncccc23)c1	.	30	.	-	-	.	-
CCCCCCN1C2=NCCCN2c2ccccc21	-	-	-	-	-	.	.
Cc1ccc(C2=NCCn3c2c2ccc(C(F)(F)F)cc2[n+]3[O-])cc1	.	.	.	.	-	.	.
CCc1c(C(=O)NC2CCCc3ccccc32)[nH]c(C)c1C(C)=O (centres undefined)	.	47	.	-	64	.	-
CC(C)(C)C(=O)Cn1ncc(N2CCCC2)c(Br)c1=O	-	-	-	-	-	-	.
CCN1CCN(C(=O)c2ccc(-c3nc4ccccc4s3)s2)CC1	-	-	-	-	-	-	.
CCOC(=O)c1cc2c(ccn2C)n1CC(=O)N(Cc1ccccc1)c1ccccc1	-	32	-	-	-	-	-
Cc1cc(/C=N/NC(N)=S)c(O)c(/C=N/NC(N)=S)c1	-	90.2	-	-	-	.	-
CCN(CC)c1ccc(S(=O)(=O)N2CCOCC2)cc1NC(=O)CSc1n[nH]c(N)n1	-	-	-	-	-	.	.
CN(C)C(=O)COC(=O)c1ccccc1Nc1ccc(SC(F)F)cc1	-	45.2	-	-	-	-	36.8
CC(C)(C)c1ccc(C2CC2C(=O)N/N=C\c2ccc[nH]2)cc1 (centres undefined)	100.0	57.6	74.8	-	-	80.1	88.6
O=C(c1ccc(Br)s1)N1CCN(c2ccccn2)CC1	.	-	.	-	-	.	.
COc1ccc(Nc2nnc(SCc3cn4c(C)cccc4n3)s2)cc1	-	22.2	-	-	-	-	-
CC(=O)c1ccc(N/N=C(/C(N)=O)C2=NC(C)(C)Cc3ccccc32)cc1	-	40	-	-	?	-	33
COc1ccc(S(=O)Cc2ccc(C(=O)N3CCN(c4cccc(C)c4C)CC3)o2)cc1 (centres undefined)	.	32	.	-	-	.	37
NNC(=O)c1[nH]c(-c2ccccc2)cc1-c1ccccc1	.	27.7	.	-	-	.	-
O=C(NCc1nnc2c(C(F)(F)F)cc(Cl)cn12)c1cccnc1	.	-	.	-	-	.	.
SMILES	Ba/F3 V617F tox	IEC-6 cytotox	BaF3 parental	KLF5 inh	aSyn UTR inh	APP 5UTR inh	IEC-6 cytotox cf
CCC1=Nc2cc(C(=O)NCC3CCCO3)ccc2Sc2ccc(Br)cc21 (centres undefined)	-	28	-	-	-	-	31
Cc1ccc(S(=O)(=O)c2ccc([N+](=O)[O-])cn2)cc1	.	101	.	-	-	.	-
COc1cc(NC(=O)[C@@H](NC(=O)N2CCn3c2nc2ccccc23)C(C)C)cc(OC)c1	.	-	.	-	-	.	.
CC1=CC(=C2C(=O)c3ccccc3C2=O)C=C(C)O1	-	-	-	-	-	-	.
CSc1ccc(CNC(=O)Cc2ccc(NC(=O)C3=C(C)OCCS3)cc2)cc1	.	27.4	.	-	-	.	35.3
COc1cc(/C=C/c2ccc3cccc(O)c3n2)cc(OC)c1OC	.	30	.	-	-	.	-
CN(C)/C=C/C(=O)c1ccc([N+](=O)[O-])c(CS(=O)(=O)c2ccc(Cl)cc2)c1	.	-	.	-	-	.	.
COc1cc(C2=NOC(C(=O)NCc3cccnc3)C2)cc(OC)c1OC (centres undefined)	.	-	.	-	-	.	.
C=CCNc1nnc(Cc2ccc(C(C)C)cc2)c(=O)[nH]1	.	23	.	-	-	.	-

Screens from PubChem BioAssay.
